# Measured values as given in PubChem BioAssay (NCI).
# Where “and” joins values, the source holds several entries; their conditions need not be identical. Equal entries are not always repeated. Compounds without any hit were thinned out: in the full panel of roughly 83,000, 20% have a hit.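 Method: cells in 96-well plates; compound added at one concentration; 48 h incubation; percent growth measured; values under 10 scored active.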 A number with no mark means an inactive call. Calls of active or inactive are those of the source.
# What was measured:
# Test in all cases: NCI-60 one-dose screen, 48 h (100 = growth as untreated, 0 = no growth, -100 = all killed)
# [1] = test system: HCT-15 colon; conditions: 10 µM
# [2] = test system: HT29 colon; conditions: 10 µM
# [3] = test system: SNB-19 CNS; conditions: 10 µM
# [4] = test system: U251 CNS; conditions: 10 µM
# [5] = test system: PC-3 prostate; conditions: 10 µM
# [6] = test system: SK-MEL-5 melanoma; conditions: 10 µM
# [7] = test system: UACC-62 melanoma
# [8] = test system: LOX IMVI melanoma; conditions: 10 µM
# [9] = test system: SK-MEL-28 melanoma; conditions: 10 µM
# [10] = test system: SK-MEL-2 melanoma; conditions: 10 µM
# [11] = test system: EKVX NSCLC; conditions: 10 µM
# [12] = test system: SN12C renal; conditions: 10 µM
# [13] = test system: UO-31 renal; conditions: 10 µM
# [14] = test system: TK-10 renal
# [15] = test system: ACHN renal; conditions: 10 µM
# [16] = test system: CAKI-1 renal; conditions: 10 µM
# [17] = test system: A498 renal; conditions: 10 µM
# [18] = test system: CCRF-CEM leukemia; conditions: 10 µM
# [19] = test system: MOLT-4 leukemia; conditions: 10 µM
# [20] = test system: SNB-75 CNS; conditions: 10 µM
smiles,measurement,setting,value
CCOC(=O)C(=O)C=P(c1ccccc1)(c1ccccc1)c1ccccc1,growth,[1],102%
same,growth,[2],106%
same,growth,[3],109%
same,growth,[4],107%
same,growth,[5],96.4%
same,growth,[6],102%
same,growth,[7]; 10 µM unless noted,107%
same,growth,[8],92.8%
same,growth,[9],110%
same,growth,[10],99.6%
same,growth,[11],105%
same,growth,[12],103%
same,growth,[13],90.2%
same,growth,[14]; 10 µM unless noted,99%
same,growth,[15],108%
same,growth,[16],101%
same,growth,[17],105%
same,growth,[18],99.9%
same,growth,[19],101%
CC1CCCC(CC(N)=O)CC1 (centres undefined),growth,[1],107%
same,growth,[2],85%
same,growth,[3],110%
same,growth,[4],99.7%
same,growth,[5],78.8%
same,growth,[6],103%
same,growth,[7]; 10 µM unless noted,104%
same,growth,[8],101%
same,growth,[9],119%
same,growth,[10],109%
same,growth,[11],107%
same,growth,[12],107%
same,growth,[13],91%
same,growth,[14]; 10 µM unless noted,94.2%
same,growth,[16],93.4%
same,growth,[18],90.4%
same,growth,[19],101%
CCN(CC)CCNc1ccc(CO)c2sc3ccccc3c(=O)c12,growth,[1],27.2%
same,growth,[2],18.1%
same,growth,[3],43.2%
same,growth,[4],32.4%
same,growth,[5],46.1%
same,growth,[7]; 10 µM unless noted,30.6%
same,growth,[8],28%
same,growth,[10],45.4%
same,growth,[11],65.6%
same,growth,[12],37.5%
same,growth,[13],25.5%
same,growth,[14]; 10 µM unless noted,46.4%
same,growth,[15],20.4%
same,growth,[16],43.2%
same,growth,[17],-17.9% (active)
same,growth,[18],37%
same,growth,[19],8.97% (active)
CC(=O)c1sc2c(c1OC(=O)c1ccc(Cl)cc1Cl)c(=O)n(-c1ccccc1)c(=S)n2-c1ccccc1,growth,[1],3.9% (active)
same,growth,[2],-23.9% (active)
same,growth,[3],16.3%
same,growth,[4],1.6% (active)
same,growth,[5],-29.7% (active)
same,growth,[6],42.7%
same,growth,[7]; 10 µM,29.4%
same,growth,[7]; 100 µM,-11.6% (active) and -45.7% (active)
same,growth,[8],-18.9% (active)
same,growth,[10],-43.9% (active)
same,growth,[11],51.4%
same,growth,[12],13.4%
same,growth,[14]; 10 µM,-9.03% (active)
same,growth,[14]; 100 µM,2.01% (active) and -66.5% (active)
same,growth,[15],-18.2% (active)
same,growth,[16],13.5%
same,growth,[17],-41.9% (active)
same,growth,[18],-24.2% (active)
same,growth,[19],-11.4% (active)
O=C(c1ccccc1)C1CCC1,growth,[1],99.7%
same,growth,[2],85.4%
same,growth,[3],103%
same,growth,[4],76.1%
same,growth,[5],90.4%
same,growth,[6],107%
same,growth,[7]; 10 µM unless noted,94%
same,growth,[8],106%
same,growth,[10],96.7%
same,growth,[11],105%
same,growth,[12],89.2%
same,growth,[13],76.1%
same,growth,[14]; 10 µM unless noted,93.4%
same,growth,[15],106%
same,growth,[16],98.5%
same,growth,[17],103%
same,growth,[18],88.6%
same,growth,[19],91.3%
CN(C)CCC(=O)c1ccc(O)cc1,growth,[1],104%
same,growth,[2],105%
same,growth,[20],93.7%
same,growth,[4],100%
same,growth,[5],106%
same,growth,[8],97.2%
same,growth,[9],110%
same,growth,[10],107%
same,growth,[11],107%
same,growth,[13],87.2%
same,growth,[14]; 10 µM unless noted,106%
same,growth,[15],114%
same,growth,[16],97.1%
same,growth,[17],99.4%
same,growth,[18],109%
same,growth,[19],113%
NC(=S)CN1CCOCC1,growth,[1],107%
same,growth,[2],100%
same,growth,[3],104%
same,growth,[4],102%
same,growth,[5],91.9%
same,growth,[6],106%
same,growth,[7]; 10 µM unless noted,99%
same,growth,[8],104%
same,growth,[9],106%
same,growth,[11],112%
same,growth,[12],103%
same,growth,[13],88%
same,growth,[14]; 10 µM unless noted,99.3%
same,growth,[15],103%
same,growth,[16],95.6%
same,growth,[17],89.9%
same,growth,[18],-25.8% (active)
same,growth,[19],32.3%
O=C(Nc1cc(-c2ccccc2)[nH]n1)c1ccc(Cl)cc1,growth,[1],61.4%
same,growth,[2],67.2%
same,growth,[3],65.2%
same,growth,[4],70.2%
same,growth,[5],75.9%
same,growth,[6],87.6%
same,growth,[7]; 10 µM unless noted,79.7%
same,growth,[8],89.5%
same,growth,[9],117%
same,growth,[10],78%
same,growth,[11],101%
same,growth,[12],84.1%
same,growth,[13],59.1%
same,growth,[14]; 10 µM unless noted,66.6%
same,growth,[15],60.8%
same,growth,[17],78.6%
same,growth,[18],62%
same,growth,[19],85.2%
Nc1ccccc1SC(CC(=O)c1ccccc1)c1c(Cl)cccc1Cl (centres undefined),growth,[1],44.5%
same,growth,[2],42.5%
same,growth,[20],70.6%
same,growth,[4],27%
same,growth,[6],81.4%
same,growth,[7]; 10 µM unless noted,73.9%
same,growth,[8],22.7%
same,growth,[9],90.8%
same,growth,[10],91.6%
same,growth,[12],62.9%
same,growth,[13],58.1%
same,growth,[15],69.4%
same,growth,[16],76.9%
same,growth,[17],79.1%
same,growth,[19],17.2%
COC(=O)/C=C\C(=O)OC,growth,[1],107%
same,growth,[2],103%
same,growth,[3],109%
same,growth,[4],105%
same,growth,[5],93.1%
same,growth,[6],106%
same,growth,[7]; 10 µM unless noted,101%
same,growth,[8],102%
same,growth,[9],112%
same,growth,[11],122%
same,growth,[12],102%
same,growth,[13],81.1%
same,growth,[14]; 10 µM unless noted,109%
same,growth,[15],113%
same,growth,[17],104%
same,growth,[18],110%
same,growth,[19],87.8%
